DAX1 inh-1: DAX1 (NR0B1) inhibitors, primary screen, cell-based, HEK293, Gal4-DAX1, luciferase luminescence. HEK293 Gal4-DAX1 luciferase reporter. inhibition, % at 6.75 µM. hit rate 0.99% among 340,000. AID 504766, 2011;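 active = inhibition above the mean over all tested compounds plus 3 SD, cut at about 4.2% in these data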;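 also: 0% = DAX1-transfected cells with DMSO and 100% = empty-vector control cells with DMSO; inhibition shows as a rise in luminescence from relieved DAX1 repression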
Target sequence (P51843 207-470 limits assumed): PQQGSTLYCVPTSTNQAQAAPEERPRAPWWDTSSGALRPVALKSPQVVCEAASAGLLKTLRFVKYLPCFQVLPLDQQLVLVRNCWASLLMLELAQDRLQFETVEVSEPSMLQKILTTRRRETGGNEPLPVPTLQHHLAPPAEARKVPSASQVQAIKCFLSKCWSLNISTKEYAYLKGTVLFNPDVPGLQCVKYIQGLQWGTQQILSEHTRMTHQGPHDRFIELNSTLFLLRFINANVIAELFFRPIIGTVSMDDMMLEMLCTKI
ssDAF-12 act: S. stercoralis DAF-12 nuclear receptor activators, primary screen, cell-based, luminescence, HEK293, GRIP1 co-expression, lit1-tk-luc. Nuclear hormone receptor DAF-12 (Strongyloides stercoralis). HEK293 ssDAF-12/GRIP1 lit1-tk-luc reporter; % of 3 µM dafachronic acid response. activation, % at 6.8 µM. hit rate 1% among 370,000. AID 652126, 2013;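 active = activation above the mean over all tested compounds plus 3 SD, cut at about 0.9% in these data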;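 also: 0% = DMSO-only wells and 100% = 3 µM delta7-dafachronic acid wells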
hcDAF12 agonist: H. contortus DAF-12 nuclear receptor activators, primary screen, cell-based, luminescence, HEK293, lit1-tk-luc reporter | HEK293 hcDAF-12 lit1-tk-luc reporter; 0% DMSO, 100% Δ7-dafachronic acid | activation, % at 6.8 µM | hit rate 1.4% among 370,000 | AID 652067, 2013;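 active = activation above the mean of all tested compounds plus 3 SD, cut at about 5.5% in these data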;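 also: 100% = response to 3 µM Δ7-dafachronic acid high control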
DAX1 inh-2: DAX1 (NR0B1) inhibitors on StAR promoter, primary screen, cell-based, luminescence, SF-1 (NR5A1), full-length DAX-1; HEK293T StAR-luciferase reporter, SF-1/DAX-1 repression relief; inhibition, % at 6.8 µM; hit rate 1.1% among 370,000; AID 652010, 2013;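 active = inhibition above the mean over all tested compounds plus 3 SD, cut at about 3.6% in these data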;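 also: 0% = DAX-1 cells with DMSO and 100% = cells lacking DAX-1 with DMSO; higher inhibition means more luminescence from relief of DAX-1 repression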
hgDAF12 agonist: H. glycines DAF-12 receptor agonists, primary screen, cell-based, luminescence, HEK293, GAL4 fusion, UAS-luciferase. hit rate 1.8% among 370,000. HEK293 GAL4-hgDAF12 UAS-luciferase reporter, agonist luminescence; normalized to butyrate control. Nuclear hormone receptor DAF-12 (Heterodera glycines), GAL4 fusion. activation, % at 6.8 µM;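 active = activation above a cutoff set at the mean of all screened compounds plus 3 SD, cut at about 10% in these data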;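 also: 0% = DMSO wells and 100% = sodium butyrate wells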
PolyA inh: polyadenylation inhibitors in yeast reporter cells, primary screen, luminescence, S. cerevisiae. S. cerevisiae SKY197-pL101 polyadenylation reporter, beta-gal luminescence; efflux-impaired pdr1/pdr3 knockout yeast; score 100 = 6 SD above DMSO. activity score, % at 12 µM. hit rate 0.02% among 300,000;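 active = lowest replicate activity score at least 50, where 100 means six control SD above control mean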;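 also: yeast exposed to compound for 9 h at 30 °C; higher score means more reporter readthrough which indicates perturbed polyadenylation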
Active calls of the source: *; nt = not tested or not shown. Only some compounds are listed: those with a hit (about 4.1% of all), similar ones and a draw of the others.

SMILES	DAX1 inh-1	ssDAF-12 act	hcDAF12 agonist	DAX1 inh-2	hgDAF12 agonist	PolyA inh
c1ccc(CSCc2nc3ccccc3[nH]2)cc1	2.0	-0.7	6.4*	1.0	6.5	1.8
CC[C@]1(C(=O)OC)[C@H]2C(=O)N(C)C(=O)[C@H]2[C@H]2CN=C(SCc3ccc(C#N)cc3)N21	-0.6	-1.0	-0.7	0.5	1.7	nt
COC(=O)Cn1cnc2c(NC(=O)c3ccccc3)ncnc21	nt	0.3	0.7	0.5	0.3	nt
CC(=O)N(CCCN(C)C)CCC(C)CCC=C(C)C (stereo not drawn)	-0.4	1.1*	-0.8	0.9	-2.8	-4.6
O=C(NNC(=O)c1cc(Cl)nc2ccccc12)c1ccccc1F	-1.9	1.1*	2.3	0.8	-0.9	-3.7
CCn1ccc(C(=O)Nc2ccc(Cl)cn2)n1	2.1	-0.8	2.4	4.2*	8.9	-5.3
Cc1ccc2nc(SCC(=O)c3ccc4c(c3)NC(=O)CO4)[nH]c2c1	-1.0	-0.3	4.8	1.0	11.2*	-1.3
Cn1c(-c2ccc(F)c(F)c2)cc2onc(-c3ccccc3)c2c1=O	3.7	-0.2	4.3	2.0	12.4*	nt
O=C(Nc1ccccc1)C1COc2ccccc2O1 (stereo not drawn)	0.4	-0.7	3.0	1.5	3.8	-5.4
C/C(CC(=O)Nc1cccc(Cl)c1Cl)=N\NC(=O)c1ccccc1Br	2.2	-0.6	2.0	0.8	3.0	-24.4
CCn1c(SCC(=O)NN=Cc2c[nH]c3ccccc23)nc2ccccc21	nt	-0.7	-0.1	-3.9	0.8	nt
CCOC(=O)N1CCN(C(=O)C[C@@H]2C[C@]3(C(=O)OCC)CCC4=C3N(CCC4)C2=O)CC1	nt	-1.4	-0.4	-0.7	1.5	nt
Nc1[nH]c(C(=O)c2ccccc2)c(-c2ccc(F)cc2)c1C(=O)c1c[nH]c2ccccc12	nt	0.3	3.8	0.3	2.9	nt
O=C1N/C(=N/N=C/c2ccco2)SC1Cc1ccccc1 (stereo not drawn)	5.9*	-0.9	-1.2	0.4	-2.9	-14.9
COc1ccc(Nc2nc3ccccc3n2C)cc1	6.4*	-0.2	5.3	0.9	12.0*	-1.6
O=C(NCCc1ccccc1)OCc1cn(Cc2cc(F)cc(F)c2)nn1	nt	-0.7	-1.6	-0.8	-0.2	nt
Cc1cc(NC(=O)c2cccc(Br)c2)n[nH]1	0.6	-0.9	0.8	0.4	4.5	-5.5
COc1ccc(C(=O)OCCc2ccc(O)cc2)cc1	2.2	-0.1	3.1	1.0	11.9*	-0.9
CSc1nnc2c(n1)c(C)nn2-c1ccc(C)cc1	1.5	1.3*	4.8	0.3	3.6	-4.7
COC(=O)[C@@H](Cc1c[nH]c2ccccc12)NCc1cccc(B(O)O)c1	-0.1	-0.3	5.8*	-0.9	-1.9	nt
O=C(Nc1ccc2[nH]ncc2c1)c1ccccc1Br	1.0	-0.6	4.2	1.7	12.4*	-6.8
COc1cc(OC)cc(C(=O)Nc2cccc3c2CCCC3)c1	-0.7	-1.6	-2.4	0.0	3.4	-3.1
COC(=O)C1CCc2c(ccc3c2CCCC3)C1=O (stereo not drawn)	4.4*	-0.8	1.1	4.3*	5.7	nt
COC(=O)c1cc(S(=O)(=O)N2CCN(c3cccc(C(F)(F)F)c3)CC2)cn1C	nt	-1.6	-2.2	-1.2	1.2	nt
Cc1ccc(S(=O)(=O)NC(CCCNC(=O)OCc2ccccc2)C(=O)O)cc1 (stereo not drawn)	nt	-0.8	0.5	-0.1	0.0	nt
SMILES	DAX1 inh-1	ssDAF-12 act	hcDAF12 agonist	DAX1 inh-2	hgDAF12 agonist	PolyA inh
Cc1ccc(C(=O)CNc2ccc(C)c(Cl)c2)cc1	0.7	-1.3	0.1	0.6	-0.7	-8.7
CCc1ccc(C(=O)NC2CCCCC2)s1	0.7	0.8	3.1	3.2	11.2*	2.7
Cc1cc([N+](=O)[O-])nn1CCCC(=O)NC1CCCCC1	8.3*	-1.7	-1.1	0.0	-0.4	2.1
CC(C)CCNC(=O)C1CCCN(C(=O)c2ccc3c(c2)NC(=O)CS3)C1 (stereo not drawn)	nt	-1.1	-0.8	-1.2	-4.5	nt
O=C(Nc1ccc(N2CCCC2)c(Cl)c1)c1ccco1	-1.3	0.0	3.3	3.5	12.2*	7.9
Cc1nn(-c2ccccc2)c(N)c1N=Nc1cccnc1	1.2	-0.9	3.5	0.5	11.5*	-11.5
COc1ccc(-c2ccc(SCC(=O)NC3CCCC3)nn2)cc1	4.4*	-0.5	0.8	-0.1	1.6	nt
CCOC(=O)c1nn(-c2ccc3c(c2)CCN3C(C)=O)cc1O	-0.6	0.2	5.3	3.9*	7.9	5.4
O=[N+]([O-])c1cccc2ccc(/C=C/c3ccc(Cl)cc3)nc12	0.0	0.4	4.2	0.6	6.3	33.8
Cc1ccc(S(=O)(=O)Nc2cccc(-c3ccc(N4CCCCCC4)nn3)c2)c(C)c1	0.8	-0.6	1.5	4.1*	10.0	2.6
COC(=O)[C@]12C[C@H](CC(=O)NCc3cccc(C(F)(F)F)c3)C(=O)N(CCc3ccc(OC)c(OC)c3)C1=C[C@H](COCc1ccccc1)O[C@@H]2C	nt	-0.8	-3.9	-1.6	-2.2	nt
Cn1c(COc2ccccc2Br)nc2ccccc21	6.0*	0.8	4.4	1.6	9.6	-41.7
COc1cc(C)ccc1OCC(=O)NC1CCCCCC1	0.9	-0.7	-0.4	4.3*	8.1	nt
CCOC(=O)c1ccc2nc(C)c3c(c2c1)OC(C)C3 (stereo not drawn)	-2.0	-1.6	0.6	-0.1	-0.2	4.8
Cc1ccc(NC(=O)C2CC3CCC2C3)cc1 (stereo not drawn)	nt	-0.1	-0.6	nt	7.3	nt
CCOC(=O)Cn1cc(CN2C(C(=O)OC)CN(C3CC3)CCS2(=O)=O)nn1 (stereo not drawn)	nt	-1.4	-2.5	0.2	3.5	nt
O=[N+]([O-])c1cccc(-c2ccc(C(=S)N3CCN(c4ccccc4)CC3)o2)c1	nt	-1.0	-0.8	-0.7	0.8	3.0
COc1ccc(NC(=O)c2ccccn2)cc1OC	4.4*	-0.2	2.5	1.1	11.6*	7.2
CCOC(=O)CC1C(=O)NCCN1C(=O)c1sc2ccccc2c1Cl (stereo not drawn)	-1.0	-1.1	-1.0	-0.2	-3.4	15.6
O=C(NNC1CC(=O)N(c2ccc(Cl)cc2)C1=O)c1ccccn1 (stereo not drawn)	-1.1	0.9*	2.9	1.3	10.0	7.3
CCn1ccc(C(=O)Nc2ccccc2SC)n1	0.0	-0.9	1.3	0.9	11.3*	-4.9
OC[C@@H]1CC[C@@H]2O[C@H](CCc3ccc(-c4ccc(F)cc4)cc3)[C@@H](n3cc(C4CC4)nn3)C[C@@H]2O1	nt	-1.9	-0.8	-1.0	-1.9	nt
